Compounds without any hit were thinned out: in the full panel of roughly 83,000, 20% have a hit.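 Cell lines were cultured in 96-well plates, exposed to a single compound concentration, and assessed for percent growth 48 hours later.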 The source made the active and inactive calls. Rule for the calls: active = growth percent below 10; inactive = the rest.
Legend:
Experiment in all cases: NCI-60 one-dose screen, 48 h (100 = growth as untreated, 0 = no growth, -100 = all killed)
K-562 leukemia = settings: 10 µM unless noted
MALME-3M melanoma = settings: 10 µM unless noted
MDA-MB-231 breast = settings: 10 µM unless noted
RXF 393 renal = settings: 10 µM unless noted
SF-268 CNS = settings: 10 µM unless noted
SF-295 CNS = settings: 10 µM unless noted
SF-539 CNS = settings: 10 µM unless noted
UACC-257 melanoma = settings: 10 µM unless noted
M14 melanoma = settings: 10 µM unless noted
HCT-15 colon = settings: 10 µM unless noted
HT29 colon = settings: 10 µM unless noted
SNB-75 CNS = settings: 10 µM unless noted
SNB-19 CNS = settings: 10 µM unless noted
U251 CNS = settings: 10 µM unless noted
PC-3 prostate = settings: 10 µM unless noted
SK-MEL-5 melanoma = settings: 10 µM unless noted
UACC-62 melanoma = settings: 10 µM unless noted
LOX IMVI melanoma = settings: 10 µM unless noted
SK-MEL-2 melanoma = settings: 10 µM unless noted
SK-MEL-28 melanoma = settings: 10 µM

Measured: growth

NCCOc1ncccc1/C=C1\c2ccccc2-c2ccc([N+](=O)[O-])cc21
active: K-562 leukemia 2.88% | MALME-3M melanoma -80.4% | MDA-MB-231 breast -42.3% | RXF 393 renal -88.6% | SF-268 CNS -12.9% | SF-295 CNS -36.6% | SF-539 CNS -83% | UACC-257 melanoma 5.4% | M14 melanoma -63.3% | HCT-15 colon -26.4% | HT29 colon -6.91% | SNB-75 CNS -81.1% | SNB-19 CNS -6.38% | U251 CNS -75% | PC-3 prostate 3.4% | SK-MEL-5 melanoma -97.5% | UACC-62 melanoma -81.5% | LOX IMVI melanoma -91.1% | SK-MEL-2 melanoma -21.2%

COC(=O)c1c2c(c(C)[n+]([O-])c1C)C(=O)C=C(NCc1ccc(F)c(F)c1)C2=O
active: K-562 leukemia 1.15% | MALME-3M melanoma -100% | MDA-MB-231 breast -31.2% | RXF 393 renal -51% | SF-268 CNS -12.2% | SF-295 CNS -99% | SF-539 CNS -95.7% | UACC-257 melanoma -83% | M14 melanoma -88.2% | HCT-15 colon -83.3% | HT29 colon 1.02% | SNB-75 CNS -96.7% | SNB-19 CNS -67.2% | U251 CNS -31.9% | PC-3 prostate 3.37% | SK-MEL-5 melanoma -100% | UACC-62 melanoma -83.9% | LOX IMVI melanoma -72.7% | SK-MEL-28 melanoma -19.3% | SK-MEL-2 melanoma -50.1%

CC[C@]1(O)C[C@@H]2CN(CCc3c([nH]c4ccccc34)[C@@](C(=O)OC)(c3cc4c(cc3OC)N(C)[C@H]3[C@@](O)(C(=O)OC)[C@H](OC(C)=O)[C@]5(CC)C=CCN6CC[C@]43[C@@H]65)C2)C1
inactive: K-562 leukemia 15.3% | MALME-3M melanoma 40.9% | RXF 393 renal 22.1% | SF-268 CNS 17.3% | UACC-257 melanoma 64.4% | HCT-15 colon 14.6% | SNB-19 CNS 29.8% | U251 CNS 16.6% | PC-3 prostate 20% | UACC-62 melanoma 34.4% | SK-MEL-28 melanoma 66% | SK-MEL-2 melanoma 39.8%
active: MDA-MB-231 breast -15.3% | SF-295 CNS 8.85% | SF-539 CNS -2.89% | M14 melanoma 3.97% | HT29 colon 8.06% | SNB-75 CNS 3.82% | SK-MEL-5 melanoma -54.6%

O=NN(Cc1cccnc1)C(=O)NC1CCCCC1
inactive: K-562 leukemia 101% | MALME-3M melanoma 102% | MDA-MB-231 breast 127% | RXF 393 renal 102% | SF-268 CNS 106% | SF-295 CNS 80.7% | SF-539 CNS 96.2% | UACC-257 melanoma 92.5% | M14 melanoma 107% | HCT-15 colon 108% | HT29 colon 103% | SNB-75 CNS 84.7% | SNB-19 CNS 102% | U251 CNS 97.4% | PC-3 prostate 98.7% | SK-MEL-5 melanoma 102% | UACC-62 melanoma 110% | LOX IMVI melanoma 103% | SK-MEL-2 melanoma 119%

Cc1ccc(Cn2c(N3CCC(C(=O)NCc4cccs4)CC3)nc3ccccc32)cc1
active: K-562 leukemia -42.9%
inactive: MALME-3M melanoma 63.6% | MDA-MB-231 breast 71.3% | RXF 393 renal 80.7% | SF-268 CNS 72.3% | SF-295 CNS 97% | SF-539 CNS 88% | UACC-257 melanoma 119% | M14 melanoma 31.5% | HCT-15 colon 87% | HT29 colon 48.6% | SNB-75 CNS 77.5% | SNB-19 CNS 112% | U251 CNS 73.9% | PC-3 prostate 39.8% | SK-MEL-5 melanoma 92% | UACC-62 melanoma 101% | SK-MEL-28 melanoma 98.1% | SK-MEL-2 melanoma 101%

CCOc1ccc(-c2nonc2NC(=O)c2cccc(C)c2)cc1OCC
inactive: K-562 leukemia 11% | MALME-3M melanoma 59.6% | MDA-MB-231 breast 76.5% | RXF 393 renal 65.3% | SF-268 CNS 84.1% | SF-295 CNS 27.8% | SF-539 CNS 80.8% | UACC-257 melanoma 89.4% | M14 melanoma 71.3% | HCT-15 colon 65.2% | HT29 colon 28.3% | SNB-75 CNS 89.2% | SNB-19 CNS 90.7% | U251 CNS 75% | PC-3 prostate 27.4% | SK-MEL-5 melanoma 35.2% | UACC-62 melanoma 78.4% | SK-MEL-28 melanoma 89.5% | SK-MEL-2 melanoma 88.6%

O=S1(=O)N(Cc2ccccc2)[C@@H](Cc2ccccc2)C2O[C@H]2[C@H](Cc2ccccc2)N1Cc1ccccc1 (some centres not stated)
inactive: K-562 leukemia 23.4% | MALME-3M melanoma 67.8% | MDA-MB-231 breast 24.2% | RXF 393 renal 45.2% | SF-268 CNS 57.8% | SF-295 CNS 38% | SF-539 CNS 38.6% | UACC-257 melanoma 39.1% | M14 melanoma 72.6% | HCT-15 colon 26.1% | HT29 colon 46.7% | SNB-75 CNS 46.3% | SNB-19 CNS 44.9% | U251 CNS 41.5% | PC-3 prostate 42% | SK-MEL-5 melanoma 28.3% | UACC-62 melanoma 40.8% | LOX IMVI melanoma 19.6% | SK-MEL-2 melanoma 84.1%

O=C(c1nc2ccccc2[nH]1)C1C(c2ccc(F)cc2)C2CC3CCCCC3N2[C@@]12C(=O)Nc1ccc(Cl)cc12 (some centres not stated)
active: RXF 393 renal 9.81%
inactive: K-562 leukemia 29.4% | MALME-3M melanoma 42.6% | MDA-MB-231 breast 43.3% | SF-268 CNS 57% | SF-295 CNS 29% | SF-539 CNS 55.5% | UACC-257 melanoma 58.9% | M14 melanoma 40.7% | HCT-15 colon 28% | HT29 colon 24.9% | SNB-75 CNS 36.7% | SNB-19 CNS 54.1% | U251 CNS 51.2% | PC-3 prostate 35.4% | SK-MEL-5 melanoma 47.3% | LOX IMVI melanoma 46% | SK-MEL-28 melanoma 61% | SK-MEL-2 melanoma 65.8%

CCC(C)(C)C(=O)O[C@H]1C[C@@H](C)C=C2C=C[C@H](C)[C@H](CC[C@@H]3CC=CC(=O)O3)[C@H]21
active: LOX IMVI melanoma -47.4%
inactive: K-562 leukemia 32.8% | MALME-3M melanoma 94.1% | MDA-MB-231 breast 96.9% | RXF 393 renal 41.3% | SF-268 CNS 85.7% | SF-295 CNS 97.5% | SF-539 CNS 96.1% | UACC-257 melanoma 60.4% | M14 melanoma 61.3% | HCT-15 colon 63.9% | HT29 colon 44.5% | SNB-75 CNS 80.4% | SNB-19 CNS 84% | U251 CNS 82.2% | PC-3 prostate 49.1% | SK-MEL-5 melanoma 71% | SK-MEL-28 melanoma 79.2% | SK-MEL-2 melanoma 86.1%

O=C(Nc1ccc(Br)cc1F)c1cc(Cl)ccc1O
active: K-562 leukemia 5.34% | MALME-3M melanoma -34.7% | MDA-MB-231 breast -27.9% | RXF 393 renal -0.138% | SF-268 CNS 2.69% | SF-295 CNS -62.6% | SF-539 CNS -1.11% | UACC-257 melanoma -14% | M14 melanoma -28.3% | HCT-15 colon 2.29% | SNB-75 CNS -34.7% | U251 CNS -0.181% | PC-3 prostate -5.33% | UACC-62 melanoma -24.9% | LOX IMVI melanoma 1.68% | SK-MEL-28 melanoma -6.77% | SK-MEL-2 melanoma -25.8%
inactive: HT29 colon 15.6% | SNB-19 CNS 14%

CS(=O)(=O)Nc1ccc(C(=O)NC(C(=O)NO)c2ccc(-c3cccc(F)c3)cc2)cc1 (configuration not stated)
inactive: K-562 leukemia 90% | MALME-3M melanoma 92% | MDA-MB-231 breast 42.1% | RXF 393 renal 106% | SF-268 CNS 47.3% | SF-295 CNS 93.7% | SF-539 CNS 92.6% | UACC-257 melanoma 101% | M14 melanoma 85.3% | HCT-15 colon 91.5% | HT29 colon 53.2% | SNB-75 CNS 24.8% | SNB-19 CNS 45.2% | U251 CNS 94.1% | PC-3 prostate 86.9% | SK-MEL-5 melanoma 48% | LOX IMVI melanoma 44.8% | SK-MEL-28 melanoma 91.8% | SK-MEL-2 melanoma 73.6%

O=C1c2cc(I)ccc2Oc2cc([N+](=O)[O-])ccc2N1c1ccc(Cl)cc1F
inactive: K-562 leukemia 49.4% | MALME-3M melanoma 84.9% | MDA-MB-231 breast 78.4% | RXF 393 renal 99% | SF-268 CNS 79.1% | SF-295 CNS 92% | SF-539 CNS 92.8% | UACC-257 melanoma 94.1% | M14 melanoma 97.7% | HCT-15 colon 57.4% | HT29 colon 83.9% | SNB-75 CNS 75.4% | SNB-19 CNS 90.5% | U251 CNS 79.3% | PC-3 prostate 78.7% | UACC-62 melanoma 76.8% | LOX IMVI melanoma 86.7% | SK-MEL-28 melanoma 97.3% | SK-MEL-2 melanoma 85.4%

COc1ccc(C2=Nn3c(NN)nnc3SC2)cc1
inactive: K-562 leukemia 83.3% | MALME-3M melanoma 109% | MDA-MB-231 breast 103% | RXF 393 renal 95.8% | SF-268 CNS 100% | SF-295 CNS 106% | SF-539 CNS 95.6% | UACC-257 melanoma 84.3% | M14 melanoma 113% | HCT-15 colon 114% | HT29 colon 83.8% | SNB-75 CNS 92.4% | SNB-19 CNS 104% | U251 CNS 99.7% | PC-3 prostate 87.6% | SK-MEL-5 melanoma 91.5% | LOX IMVI melanoma 99.9% | SK-MEL-28 melanoma 110% | SK-MEL-2 melanoma 94.4%

CN1CCN(Cc2ccc(C(=O)Nc3cncc(C#Cc4cnc(N)c5ccccc45)c3)cc2C(F)(F)F)CC1
active: K-562 leukemia -46% | MALME-3M melanoma -86.9% | MDA-MB-231 breast -82.2% | RXF 393 renal -81.5% | SF-268 CNS -69.5% | SF-295 CNS -82.7% | SF-539 CNS -95.9% | UACC-257 melanoma -75% | M14 melanoma -85.2% | HCT-15 colon -37.6% | HT29 colon -53.2% | SNB-75 CNS -96.4% | SNB-19 CNS -47.5% | U251 CNS -70.5% | PC-3 prostate -18.8% | SK-MEL-5 melanoma -94.6% | LOX IMVI melanoma -92.4% | SK-MEL-28 melanoma -85.5% | SK-MEL-2 melanoma -53.9%

Source: PubChem BioAssay (NCI)
